Measured values published in PubChem BioAssay (NCATS).
Records with an inconclusive call do not appear. Activity calls are given as the source filed them. Unless noted, calls come from the whole dose curve; as a rule, active = well fitted curve in either direction with a large enough effect (not every such curve was filed as active); inconclusive = small, poorly fitted or top-dose-only effect, or another doubt; inactive = flat fitted curve, though single readings scatter.

Columns and labels:
[1] = biological target: Lysosomal acid glucosylceramidase (Homo sapiens) (UniProt P04062); experiment: Glucocerebrosidase-p2 (AID 348; in the data active = potency below about 10 µM; note: potency is the fitted concentration of half-maximal effect); settings: purified GBA, blue fluorogenic substrate, 40 min
Procedure, shortened: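 Normal human glucocerebrosidase (0.2 nM) with blue fluorogenic substrate (80 uM final) in citrate/phosphate pH 5.9 with 10mM sodium taurocholate, 0.01% tween-20; 40 min RT, NaOH/glycine stop; fluorescence Ex 365/Em 440; AC50 from a titration from 0.6 nM upwards.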

[2] = biological target: Cytochrome P450 1A2 (Homo sapiens) (UniProt P05177); experiment: p450-cyp1a2 (AID 410; calls by dose curve; note: potency is the fitted concentration of half-maximal effect;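 for activity change, negative = inhibition: -100% = full effect of reference inhibitor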)
Procedure, shortened: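 Read-out is luminescence from luciferin produced by CYP1A2 demethylation of Luciferin-ME (100uM, at Km). Detection reagent stopped the 60 min NADPH-dependent reaction; signals were normalized to 57 uM furafylline.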

[3] = NFAT Signaling Pathway (AID 444); settings: Jurkat NFAT-bla M1, carbachol, beta-lactamase ratio, 5 h; at 7.69 µM (top of the series) unless noted;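 note: carbachol stimulus at about its EC50 of 1 µM final; % is set by controls: 0 for no effect and ±100 for the full control effect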
Procedure, shortened: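 Read-out: CCF4 FRET ratio (460 nm/530 nm) after 1 h RT dye loading, used for %activity and AC50 from titration series. Cells: Jurkat NFAT-β-lactamase/M1 line, treated with compound plus 1 uM carbachol for 5 h, 37 °C.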

[4] = Stat Signaling Pathway (AID 446); settings: ME-180 SIE beta-lactamase reporter, IL-6 stimulated, 5 h; at 7.69 µM (top of the series) unless noted;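 note: ME-180 cervical cancer cells given 40 pM IL-6 alongside compound; SIE-controlled beta-lactamase reporter measured as 460/530 nm FRET emission ratio; % is set by controls: 0 for no effect and ±100 for the full control effect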
Procedure, shortened: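 Emission at 460 and 530 nm (excitation 405 nm) reports SIE-controlled beta-lactamase in ME-180 cells. Cells received compound with 40 pM IL-6 for 5 hrs at 37 C; data scaled between 300 pM IL-6 and 125 nM JAK-inhibitor controls.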

[5] = biological target: Glucocorticoid receptor (Homo sapiens) (UniProt P04150); experiment: GR-EFC Redistribution (AID 451; calls by dose curve; note: potency is the fitted concentration of half-maximal effect); settings: CHO-K1 GR-EFC translocation, beta-gal luminescence, 2 h
Procedure, shortened: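 Translocation of GR-ED fusion to nuclear EA restores b-gal, read by luminescence after 1 h room-temperature detection. Engineered CHO-K1 biosensor cells, 1,000/well, exposed 2 h at 37 C to titrations up to 46 uM final.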

[6] = biological target: Mitogen-activated protein kinase 10 (Mus musculus) (UniProt Q61831); experiment: JNK3 AlphaScreen Assay (AID 530);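 note: kinase came from lysate of stimulated human HepG2 cells; signal reports phosphorylation of biotinylated GST-cJun 1-79 at Ser73 with 10 µM ATP; % is set by controls: 0 for no effect and ±100 for the full control effect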
Procedure, shortened: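 Kinase buffer: 20 mM Tris-HCl pH 7.6, 10 mM MgCl2, 1 mM DTT, 0.1 mM Na3VO4, 0.01% Tween-20; ATP 10 uM. Substrate biotin-GST-cJun(1-79), enzyme from activated HepG2 lysates. Detection by Ser73 phospho-antibody AlphaScreen.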

[7] = biological target: 3',5'-cyclic-AMP phosphodiesterase 4B (Homo sapiens) (UniProt Q07343); experiment: qHTS Assay for Inhibitors of PDE-IV (AID 607; active = well fitted activation curve with a large enough effect in the main read-out, with a control signal flat, not every such curve was filed as active; note: % of control where 0% means no effect)
Procedure, shortened: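 The readout is membrane depolarisation from a cAMP-sensing CNG channel, detected with a potential dye at ex 535/em 590. Cells were HEK293-derived (endogenous PDE-IV) at 1000 cells/well, titrated up to 22.9 uM final.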

[8] = biological target: Cytochrome P450 3A4 (Homo sapiens) (UniProt P08684); experiment: qHTS Assay for Activators of Cytochrome P450 3A4 (AID 885; active = well fitted curve in the direction sought with a large enough effect; an effect the other way counts as inactive or inconclusive; note: nearly all actives have a fitted effect of over 65% in size; note: potency is the fitted concentration of half-maximal effect)
Procedure, shortened: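 Activators are scored by enhanced luminescence from CYP3A4 conversion of luciferin-PPXE (25uM, equal to KM) to luciferin, after 60 min at RT with an NADPH-regenerating system.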

[9] = qHTS Assay for Lipid Storage Modulators (AID 1519; calls by dose curve); settings: Drosophila S3 cells, BODIPY lipid droplet/cell ratio, laser cytometry, cells loaded with oleic acid; for activity change, negative = inhibition: at 57.5 µM (top of the series)
Procedure, shortened: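 Cells seeded at 5,000 per well were treated with compounds over a concentration series and loaded with oleic acid (400 uM, as added). Lipid droplet fluorescence (488 nm excitation, 500-530 nm channel) was read by laser-scanning cytometry and normalized to 20 uM Triacsin C.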

[10] = Primary qHTS for small molecule stabilizers of the endoplasmic reticulum resident proteome: Secreted ER Calcium Modulated Protein (SERCaMP) assay (AID 1508630; active = well fitted curve in the direction sought with a large enough effect; an effect the other way counts as inactive or inconclusive; note: % is set by controls: 0 for no effect and ±100 for the full control effect)
Procedure, shortened: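 The SH-SY5Y reporter protocol was run at 3 concentrations up to 38.3 uM (primary) or 11 concentrations (follow-up): 16 h compound, 100 nM thapsigargin for 4 h, then extracellular luciferase luminescence.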

[11] = AP1 Signaling Pathway (AID 357); settings: ME-180 (cervical carcinoma) AP-1-bla reporter, EGF-induced, beta-lactamase ratio, 5 h; at 7.69 µM (top of the series) unless noted
Procedure, shortened: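 Read-out was the 460nm/530nm emission ratio (excitation 405nm) after CCF4 loading for 2.5 hours at room temperature. Cells carried an AP-1-driven beta-lactamase reporter, were stimulated with EC50 EGF plus compound for 5 hours, and AC50 values came from titrations.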

[12] = biological target: Glucocorticoid receptor (Homo sapiens) (UniProt P04150); experiment: GR-GFP Redistribution (AID 450;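 active = compounds whose dose series gives a full or clear partial fitted curve of increased nuclear translocation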; note: potency is the fitted concentration of half-maximal effect); settings: U2OS GR-GFP nuclear translocation, laser cytometry, 2 h
[13] = biological target: Ubiquitin carboxyl-terminal hydrolase 1 (Homo sapiens) (UniProt O94782); experiment: Inhibitors of USP1/UAF1: Pilot qHTS (AID 504865; active = well fitted curve in the direction sought with a large enough effect; an effect the other way counts as inactive or inconclusive;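 note: rhodamine fluorescence freed from ubiquitin-rhodamine substrate followed over time; top concentration of the series differs between compounds; % is set by controls: 0 for no effect and ±100 for the full control effect; nearly all actives have a fitted effect of over 35% in size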)
Procedure, shortened: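 Kinetic fluorescence assay: 1nM USP1/UAF1, 15 min compound preincubation, then 150nM Ub-Rho; 480/540 nm.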

[14] = biological target: Cytochrome P450 3A4 (Homo sapiens) (UniProt P08684); experiment: qHTS Assay for Inhibitors and Substrates of Cytochrome P450 3A4 (AID 884; active = well fitted curve in the direction sought with a large enough effect; an effect the other way counts as inactive or inconclusive; note: nearly all actives have a fitted effect of over 50% in size; note: potency is the fitted concentration of half-maximal effect)
Procedure, shortened: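 Luminescent readout of luciferin produced by CYP3A4 (20 nM) dealkylation of Luciferin-PPXE, 25 uM (its KM). NADPH-driven reaction ran 60 min at RT after 10 min compound preincubation; data scaled to 57 uM ketoconazole as 100% inhibition.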

[15] = measured here: cell count channel max response
[16] = measured here: lipid channel max response

3',5'-cyclic-AMP phosphodiesterase 4B (Homo sapiens), sequence (Q07343 whole entry, looked up): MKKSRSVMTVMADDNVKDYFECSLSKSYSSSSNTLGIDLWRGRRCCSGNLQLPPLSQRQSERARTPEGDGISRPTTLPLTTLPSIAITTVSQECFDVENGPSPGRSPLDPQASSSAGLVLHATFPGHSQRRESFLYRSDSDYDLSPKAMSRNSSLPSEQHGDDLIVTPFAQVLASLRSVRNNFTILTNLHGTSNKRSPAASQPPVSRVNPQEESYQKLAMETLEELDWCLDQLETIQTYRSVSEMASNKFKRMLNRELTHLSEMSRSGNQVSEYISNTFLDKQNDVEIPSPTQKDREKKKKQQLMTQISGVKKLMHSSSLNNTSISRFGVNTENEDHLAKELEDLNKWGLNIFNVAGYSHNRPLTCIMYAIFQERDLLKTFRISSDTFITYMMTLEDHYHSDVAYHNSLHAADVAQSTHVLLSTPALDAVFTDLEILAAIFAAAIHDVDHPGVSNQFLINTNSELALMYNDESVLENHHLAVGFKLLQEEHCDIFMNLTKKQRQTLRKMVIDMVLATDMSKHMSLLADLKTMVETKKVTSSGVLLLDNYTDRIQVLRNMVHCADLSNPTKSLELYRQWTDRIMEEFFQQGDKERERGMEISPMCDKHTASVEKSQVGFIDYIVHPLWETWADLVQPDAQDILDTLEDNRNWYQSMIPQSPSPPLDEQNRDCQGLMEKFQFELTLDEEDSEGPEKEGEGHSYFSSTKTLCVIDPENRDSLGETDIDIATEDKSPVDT
Glucocorticoid receptor (Homo sapiens), sequence (P04150 whole entry, looked up, the tested form may be a part): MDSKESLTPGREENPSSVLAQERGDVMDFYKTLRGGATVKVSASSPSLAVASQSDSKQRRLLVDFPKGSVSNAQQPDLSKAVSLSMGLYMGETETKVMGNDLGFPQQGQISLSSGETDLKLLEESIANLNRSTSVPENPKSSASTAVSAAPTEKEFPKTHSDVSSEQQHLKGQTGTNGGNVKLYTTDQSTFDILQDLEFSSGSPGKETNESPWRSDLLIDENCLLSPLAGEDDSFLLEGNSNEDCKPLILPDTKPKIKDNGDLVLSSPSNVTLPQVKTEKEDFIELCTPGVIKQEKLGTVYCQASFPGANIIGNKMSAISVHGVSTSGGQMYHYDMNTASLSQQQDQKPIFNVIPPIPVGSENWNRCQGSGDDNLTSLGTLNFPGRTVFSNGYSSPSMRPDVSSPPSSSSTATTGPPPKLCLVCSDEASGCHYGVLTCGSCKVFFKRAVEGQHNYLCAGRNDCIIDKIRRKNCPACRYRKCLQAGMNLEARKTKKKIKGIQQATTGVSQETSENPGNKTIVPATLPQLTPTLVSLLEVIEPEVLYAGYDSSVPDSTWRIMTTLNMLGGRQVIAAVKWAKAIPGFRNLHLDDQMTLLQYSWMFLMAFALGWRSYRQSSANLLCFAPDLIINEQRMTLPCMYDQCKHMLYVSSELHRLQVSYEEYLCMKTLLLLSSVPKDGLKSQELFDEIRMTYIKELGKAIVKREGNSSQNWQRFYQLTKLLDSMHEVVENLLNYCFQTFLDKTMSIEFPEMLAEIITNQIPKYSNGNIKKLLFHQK
Cytochrome P450 1A2 (Homo sapiens), sequence (P05177 whole entry, looked up): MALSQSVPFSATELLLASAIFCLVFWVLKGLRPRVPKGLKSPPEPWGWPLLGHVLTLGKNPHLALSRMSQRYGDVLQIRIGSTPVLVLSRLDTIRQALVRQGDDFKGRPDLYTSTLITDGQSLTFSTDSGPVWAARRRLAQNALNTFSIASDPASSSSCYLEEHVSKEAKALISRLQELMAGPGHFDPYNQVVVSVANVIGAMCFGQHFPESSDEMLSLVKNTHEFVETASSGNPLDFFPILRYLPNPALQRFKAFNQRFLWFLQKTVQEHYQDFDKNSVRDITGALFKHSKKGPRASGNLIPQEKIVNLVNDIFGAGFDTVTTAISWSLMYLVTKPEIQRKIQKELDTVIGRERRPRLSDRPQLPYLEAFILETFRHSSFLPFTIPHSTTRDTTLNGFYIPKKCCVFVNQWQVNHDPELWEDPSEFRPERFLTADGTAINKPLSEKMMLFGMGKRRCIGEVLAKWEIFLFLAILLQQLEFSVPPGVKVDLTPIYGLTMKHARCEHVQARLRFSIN
Cytochrome P450 3A4 (Homo sapiens), sequence (P08684 whole entry, looked up): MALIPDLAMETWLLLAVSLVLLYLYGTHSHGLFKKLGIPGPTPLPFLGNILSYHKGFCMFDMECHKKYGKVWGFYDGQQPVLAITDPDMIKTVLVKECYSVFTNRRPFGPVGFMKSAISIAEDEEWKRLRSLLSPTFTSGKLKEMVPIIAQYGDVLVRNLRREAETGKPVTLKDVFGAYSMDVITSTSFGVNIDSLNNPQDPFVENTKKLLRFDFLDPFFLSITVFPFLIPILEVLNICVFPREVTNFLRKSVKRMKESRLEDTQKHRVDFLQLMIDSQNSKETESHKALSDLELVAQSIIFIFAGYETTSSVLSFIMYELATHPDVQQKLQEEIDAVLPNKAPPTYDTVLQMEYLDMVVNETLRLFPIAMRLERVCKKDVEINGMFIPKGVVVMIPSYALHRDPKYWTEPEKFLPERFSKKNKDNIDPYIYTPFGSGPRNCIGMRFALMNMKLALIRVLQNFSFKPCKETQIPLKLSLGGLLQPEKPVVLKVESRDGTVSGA
Lysosomal acid glucosylceramidase (Homo sapiens), sequence (P04062 whole entry, looked up): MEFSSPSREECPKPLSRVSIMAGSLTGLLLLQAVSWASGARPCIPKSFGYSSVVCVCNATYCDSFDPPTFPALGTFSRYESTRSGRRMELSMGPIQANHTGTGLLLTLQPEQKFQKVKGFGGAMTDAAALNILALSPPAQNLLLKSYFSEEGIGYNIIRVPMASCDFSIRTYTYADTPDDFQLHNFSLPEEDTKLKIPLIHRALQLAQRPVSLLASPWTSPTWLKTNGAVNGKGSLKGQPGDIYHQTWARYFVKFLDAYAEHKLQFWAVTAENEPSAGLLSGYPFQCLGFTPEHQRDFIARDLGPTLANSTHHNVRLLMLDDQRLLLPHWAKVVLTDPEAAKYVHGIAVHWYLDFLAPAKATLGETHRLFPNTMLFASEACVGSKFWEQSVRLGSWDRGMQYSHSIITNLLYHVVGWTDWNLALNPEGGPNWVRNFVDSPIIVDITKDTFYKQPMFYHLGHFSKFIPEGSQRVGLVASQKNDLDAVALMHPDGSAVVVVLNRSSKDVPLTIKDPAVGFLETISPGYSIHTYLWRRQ
Ubiquitin carboxyl-terminal hydrolase 1 (Homo sapiens), sequence (O94782 whole entry, looked up): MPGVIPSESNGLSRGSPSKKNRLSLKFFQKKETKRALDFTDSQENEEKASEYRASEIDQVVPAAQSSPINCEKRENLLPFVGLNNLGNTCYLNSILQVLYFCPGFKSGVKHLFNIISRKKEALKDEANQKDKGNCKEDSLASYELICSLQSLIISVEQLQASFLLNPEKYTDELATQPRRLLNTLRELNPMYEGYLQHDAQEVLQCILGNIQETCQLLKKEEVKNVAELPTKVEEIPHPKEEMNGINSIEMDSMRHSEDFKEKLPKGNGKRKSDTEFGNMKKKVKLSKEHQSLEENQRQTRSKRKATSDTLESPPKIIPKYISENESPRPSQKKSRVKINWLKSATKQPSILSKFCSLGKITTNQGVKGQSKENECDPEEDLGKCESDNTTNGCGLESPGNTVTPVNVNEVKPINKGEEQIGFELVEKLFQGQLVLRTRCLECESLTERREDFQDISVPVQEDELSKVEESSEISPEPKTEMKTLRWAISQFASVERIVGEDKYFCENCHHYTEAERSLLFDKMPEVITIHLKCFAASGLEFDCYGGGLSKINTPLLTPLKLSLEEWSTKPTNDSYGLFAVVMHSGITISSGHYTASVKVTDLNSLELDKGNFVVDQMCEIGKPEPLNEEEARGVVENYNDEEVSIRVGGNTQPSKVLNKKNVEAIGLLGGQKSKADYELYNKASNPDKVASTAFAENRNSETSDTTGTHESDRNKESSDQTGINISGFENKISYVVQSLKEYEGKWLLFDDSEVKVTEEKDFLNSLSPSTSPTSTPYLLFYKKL

Structure (SMILES)	Potency [1]	Potency [2]	activity change, negative = inhibition [3]	activity, negative = inhibition [4]	Potency [5]	outcome [6]	Potency [7]	Potency [8]	activity change, negative = inhibition [9]	max response [9, 15] [%]	max response [9, 16] [%]	Potency [10]	activity change, negative = inhibition [11]	Potency [12]	Potency [13]	Potency [14]
O=C(Nc1cccc(F)c1)N1CCCC2(CCN(S(=O)(=O)c3ccccc3)CC2)C1	> 11.4 µM (inactive)	inactive	-29.9% (inactive)	-7.25% (inactive)	> 46 µM (inactive)	inactive	inactive	inactive	1.65% (inactive)	13.8	17.3	inactive				
CN(C)c1ncc2ncc(=O)n(C3CC3)c2n1		3.16 µM (active)	-1.2% (inactive)	-11.1% (inactive)	> 46 µM (inactive)	inactive	inactive		7.21% (inactive)	15.8	22.4	inactive	0.558% (inactive)	> 9.22 µM (inactive)	inactive	
O=C(c1cc(C(F)(F)F)cc(C(F)(F)F)c1)N1CCC[C@@]2(CCN(Cc3ccncc3)C2)C1		12.6 µM (active)	-25.1% (inactive)	-8.97% (inactive)	> 46 µM (inactive)	inactive	inactive	inactive	7.2% (inactive)	20.1	28.8	inactive	-6.9% (inactive)			0.501 µM (active)
CS(=O)(=O)N1CCC2(CCN(C(=O)Nc3cccc(C#N)c3)CC2)CC1	> 11.4 µM (inactive)	inactive	16.4% (inactive)	-21% (inactive)	> 46 µM (inactive)	inactive	inactive		2.84% (inactive)	-15.9	-10.5	inactive				
O=C(Oc1ccccc1)N1CCC2(CC1)CCN(c1ncccn1)CC2		inactive	-8.96% (inactive)	-1.88% (inactive)	> 46 µM (inactive)	inactive	inactive	6.31 µM (active)	2.83% (inactive)	-3.54	1.32	inactive				inactive
